Measurements reported in PubChem BioAssay (Tox21).
Records with an inconclusive call do not appear. A call without a number means that no potency is given here. Activity calls are given as the source filed them. Calls follow the shape of the dose curve; as a rule, active = well fitted activation curve with a large enough effect in the repeat runs; inconclusive = weak or mixed curves; inactive = flat fitted curve, though single readings scatter.

Test: Caspase-3/7 induction in HepG2 cells by small molecules, qHTS assay (AID 1346978); also: nearly all actives have a fitted effect of over 15% in size
Conditions: HepG2 caspase-3/7 activation, Caspase-Glo luminescence, 17 h; series mostly up to 92.4 µM
How it was run: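 Caspase-3/7 induction was measured by Caspase-Glo 3/7 luminescence (30 min, room temperature) after a 17 hr compound exposure of wild-type HepG2 cells seeded at 2,000 per well and pre-incubated 5 hr.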
For `CCCCCCCCSCC`, the Potency was “inactive”.
For `CCCC/C=C\CCCCCCCCCC=O`, the Potency was “inactive”.
In the case of `CCCCCCCCC1CCC(=O)O1` (configuration not stated), the Potency is reported as “inactive”.
In the case of `Cc1cc(NC(=O)C2=C(O)c3ccccc3S(=O)(=O)N2C)no1`, the Potency is reported as “inactive”.
In the case of `N#Cc1ccc(C(=O)O)cc1`, the Potency is reported as “inactive”.
With `CCNC(=O)C1CC(C)CCC1C(C)C` (configuration not stated) the Potency was “inactive”.
For `C=CCCCCCCCCCCCC`, the Potency was “inactive”.
With `CC(CO)c1ccccc1` (configuration not stated) the Potency was “inactive”.
For `Nc1nnc(-c2cccc(Cl)c2Cl)c(N)n1`, the Potency was “inactive”.
In the case of `Cc1cc(Cl)c(C)cc1Cl`, the Potency is reported as “inactive”.
In the case of `COCCOC(=O)C1=C(C)NC(C)=C(C(=O)OC(C)C)C1c1cccc([N+](=O)[O-])c1` (configuration not stated), the Potency is reported as “inactive”.
In the case of `O=C(O)C(=O)Cc1ccccc1`, the Potency is reported as “inactive”.
In the case of `CC(C)(C)c1n[nH]c(=S)n(N)c1=O`, the Potency is reported as “inactive”.
With `COC(=O)CCc1ccc(OCC(O)CNC(C)C)cc1` (configuration not stated) the Potency was “inactive”.
With `Nc1cccc(O)c1` the Potency was “inactive”.
In the case of `O=C(O)c1cc(Cl)cc([N+](=O)[O-])c1Cl`, the Potency is reported as “inactive”.
For `C#CC(C)N(C)C(=O)Nc1ccc(Cl)cc1` (configuration not stated), the Potency was “inactive”.
For `CCC(CC)CO`, the Potency was “inactive”.
For `CC(C)NCC(O)COc1cccc2[nH]ccc12` (configuration not stated), the Potency was “inactive”.
With `COc1cc2c(cc1OC)C(=O)CC2` the Potency was “inactive”.
With `CC1COc2ccccc2N1` (configuration not stated) the Potency was “inactive”.
With `BrCCCCCBr` the Potency was “inactive”.
In the case of `C[C@@H](Oc1ccc(CNC(=O)c2cccnc2Oc2ccc3c(c2)OCO3)c(F)c1)C(=O)O`, the Potency is reported as “inactive”.
For `COC(=O)C1CC(=O)C(C(=O)OC)CC1=O` (configuration not stated), the caspase activation was 0.89% [at 8.39 µM] (inactive).
For `CC(C)CC(=O)O`, the Potency was “inactive”.
For `NS(=O)(=O)c1cc2c(cc1Cl)CN(C1CCCCC1)C2=O`, the Potency was “inactive”.
In the case of `C=C(C)C1CCC(C)(O)CC1` (configuration not stated), the Potency is reported as “inactive”.
